MEKK3 PB1 HTS: raises or lowers MEK5 binding to the human MEKK3 PB1 domain; Q99759; bead-based flow cytometry, Alexa488-MEK5 binding to MEKK3; actives lie on both sides; 0 = blocked by unlabeled MEK5, 100 = vehicle; binding response (% of control), % at 10 µM; 1.4% of 290,000 active; AID 1529;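 active = binding response more than 3 SD above or below the average of its plate-row segment, actives on both sides; inconclusive = wells at one plate position flagged as instrument error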;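 also: Alexa488 bead fluorescence after subtracting the streptavidin-only scavenger bead signal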
MEKK2mut PB1 HTS: signal of MEK5 binding to mutant human MEKK2 PB1 domain | bead flow cytometry, Alexa488-MEK5 binding to MEKK2 mutant | percent response, % at 10 µM | 0.35% of 290,000 active | AID 1530; in the data active = percent response above about 24%, passing the limit was not always enough
UBC13 polyUb: human UBC13 polyubiquitination inhibition; AID 485273; inhibition, % at 20 µM; 0.47% of 330,000 active; P61088; UBC13 polyubiquitin chain formation, TR-FRET; in the data active = inhibition above about 45%, passing the limit was not always enough; inconclusive = no clear call, values can overlap the other calls
Target sequence (P61088 whole entry, looked up): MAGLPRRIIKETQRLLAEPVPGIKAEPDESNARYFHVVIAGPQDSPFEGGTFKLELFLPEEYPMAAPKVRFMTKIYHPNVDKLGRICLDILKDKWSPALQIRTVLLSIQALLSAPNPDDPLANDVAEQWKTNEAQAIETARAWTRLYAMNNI
MEKK2wt PB1 HTS: raises or lowers MEK5 binding to wildtype human MEKK2 PB1 domain; Q9Y2U5; bead flow cytometry, Alexa488-MEK5 binding to MEKK2 WT; actives lie on both sides; binding response (% of control), % at 10 µM; 1.1% of 290,000 active; AID 1531; in the data active = binding response below about 67% or above about 130%; inconclusive = no clear call, values can overlap the other calls; inactive = in between
Casp3 counter: inhibits human caspase-3 in UBC13 counter-screen. shares compounds with UBC13 polyUb. Recombinant caspase-3, Caspase-Glo 3/7 luminescence, 60 min. inhibition, % at 20 µM. 4% of 1,400 active;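 active = mean inhibition across replicates above about 26%, limit read from the data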
Target sequence (P42574 whole entry, looked up): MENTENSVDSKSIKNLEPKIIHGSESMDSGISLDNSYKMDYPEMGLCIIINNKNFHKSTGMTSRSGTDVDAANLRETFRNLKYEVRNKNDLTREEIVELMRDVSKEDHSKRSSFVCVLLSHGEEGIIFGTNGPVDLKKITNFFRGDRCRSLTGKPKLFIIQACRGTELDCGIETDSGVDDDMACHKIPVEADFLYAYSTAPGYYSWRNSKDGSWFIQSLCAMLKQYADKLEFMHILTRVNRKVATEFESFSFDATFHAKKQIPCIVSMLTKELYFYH
UBC13 conf: human UBC13 polyubiquitin inhibition, confirmed; inhibition, % at 10 µM; 68% of 1,400 active; UBC13 polyubiquitination, TR-FRET, biochemical; AID 488859; shares compounds with UBC13 polyUb; in the data active = inhibition above about 45%; inconclusive = no clear call, values can overlap the other calls
Numbers stand for hits; 0 = inactive; ? = inconclusive; - = not tested or not shown; ! = repeats disagree. Hits are enriched below; roughly 2.3% of the tested compounds scored in any of these assays.

SMILES	MEKK3 PB1 HTS	MEKK2mut PB1 HTS	UBC13 polyUb	MEKK2wt PB1 HTS	Casp3 counter	UBC13 conf
CC1CCC(C(C)C)C(OC(=O)Cn2c(-c3ccc(Br)cc3)[n+](C)c3ccccc32)C1 (centres undefined)	0	0	55	147!	0	78
C[C@H](NC(=O)c1ccco1)C(=O)Nc1cc(S(=O)(=O)N2CCCC2)ccc1OCC(F)(F)F	-	-	0	-	-	-
O=C(CCCn1c(=S)[nH]c2ccc(Br)cc2c1=O)N1CCN(c2ccccn2)CC1	0	0	45	0	0	0
CN(Cc1ccccc1)C(=O)COC(=O)c1cc(-c2ccc(Cl)s2)nc2ccccc12	0	0	51.3	0	0	?
Cn1[nH]c(CSc2ccc(Cl)cc2)cc1=O	0	0	0	0	-	-
CCNC(=S)NNC(=O)c1ccccn1	0	0	90	0	0	87
CC(=O)Nc1ccc(S(=O)(=O)N[C@@H](C)C(=O)OCC(=O)NC2CCCC2)cc1	-	-	0	-	-	-
CN(C)CCCN(C(=O)c1ccc(C(=O)c2ccccc2)cc1)c1nc2cc3c(cc2s1)OCO3	0	38	72	170	0	106
O=c1c(S(=O)(=O)c2ccc(Cl)cc2)cn(Cc2cccc(F)c2)c2ccc(F)cc12	0	0	0	0	-	-
CCC[C@@H](CN1CCC[C@H]1CN1C(N)=NC[C@H]1C(C)C)N1C[C@@H]([C@H](C)CC)N(CCCC2CCCC2)C1=N	-	-	52.6	-	0	0
COc1ccc(C2=NNC(=O)CC2)cc1	0	0	0	0	-	-
Cc1nn2c(nc(N3CCOCC3)c3ccccc32)c1C=C(C#N)C#N	0	0	47	0	0	46
COc1ccc([N+](=O)[O-])cc1NC(=O)C(C)OC(=O)CC1CCCC1 (centres undefined)	-	-	0	-	-	-
CCOC(=O)c1c(NC(=O)C(NCCN(C)C)c2ccccc2)sc2c1CCCC2 (centres undefined)	0	43.0	47.7	171.0	0	87.6
Cc1ccccc1C(=O)N1CCN(c2ccc(NC(=S)NC(=O)c3cccs3)cc2)CC1	0	0	86	0	0	85
C/C(=N\NC(=O)CSCc1ccc([N+](=O)[O-])cc1)c1cccc(Br)c1	0	0	47	0	0	0
O=C(CSCc1ccc([N+](=O)[O-])cc1)N/N=C/c1cccnc1	0	0	86	0	0	96
O=C(OCc1cccc([N+](=O)[O-])c1)c1cccnc1Cl	0	0	50	0	31	67
CCO/C([O-])=N/c1sn[n+](C)c1C	0	0	0	0	-	-
COc1cc(OC)cc(-c2c(-c3cccs3)c3cc(-c4ccc(OCc5ccccc5)cc4)ccc3n2C)c1	-	-	0	-	-	-
NC(=O)NC(CC(=O)NNC(=O)c1ccccn1)c1ccccc1Cl (centres undefined)	-	-	80	-	0	82
CCn1c(O)c(C=C2N=c3ccccc3=N2)sc1=S	0	0	0	0	-	-
NNC(=O)c1ccc(CN2C(=O)c3cccc4cccc2c34)cc1	0	0	95.5	0	0	107.9
Cc1cccc2c1-c1sc(C(=O)NCCCN3CCC(C)CC3)cc1CO2	0	29	53	186	0	86
Cc1ccc2c(c1)C(CCN)C(=O)N2Cc1ccccc1 (centres undefined)	0	0	0	0	-	-
SMILES	MEKK3 PB1 HTS	MEKK2mut PB1 HTS	UBC13 polyUb	MEKK2wt PB1 HTS	Casp3 counter	UBC13 conf
COc1ccc(OC)c2sc(N(CCN(C)C)C(=O)c3ccc4ccccc4c3)nc12	0	0	0	0	-	-
CCOc1cc2c(C#N)c(N3CCNCC3)nc(N)c2c(N)n1	0	0	63	0	0	105
O=C(CSCc1ccc([N+](=O)[O-])cc1)N/N=C/c1ccncc1	0	0	68	0	0	75
CCCCn1cnc2c(c(-c3ccccc3)c(-c3ccccc3)n2Cc2ccco2)c1=N	0	0	0	0	-	-
COc1ccc(CNC(=S)Nc2ccccc2)cc1	0	0	0	0	-	-
Cc1nc2ccccc2nc1N1CCCCC1	0	0	-	0	-	-
COc1ccc(COc2cc(-c3cccc(OC)c3)nc3ccc(NC(=O)c4ccc(N(C)C)cc4)cc23)cc1	0	0	0	0	-	-
CCOc1ccc2nc(NCCNC(=O)Nc3cccc(C)c3)c(C#N)cc2c1	0	0	0	0	-	-
Cc1ccc(-n2cc(CNCCc3cscn3)c(-c3ccc(F)cc3)n2)cc1	0	0	0	0	-	-
O=c1[nH]c(/C=C/c2ccc(Br)cc2)nc2c1cnn2-c1ccccc1	0	0	0	0	-	-
CCC(C)N(C(=O)CSc1ccc(NC(C)=O)cc1)C1CCS(=O)(=O)C1 (centres undefined)	0	0	0	0	-	-
CC[C@@H](C)[C@@H]1CN([C@@H](CN2CCC[C@H]2CN2C(N)=NC[C@H]2C(C)C)C(C)C)C(=N)N1CCCC1CCCC1	-	-	52.9	-	0	56.4
Cc1cccc(OCCCC(=O)NNC(=O)c2ccccn2)c1	-	-	75	-	0	0
CN1CCN(c2cc(-c3cc(O)c4ncccc4c3)ccn2)CC1	-	-	100	-	0	102
Cc1cccc(NC(=O)c2cc(-c3ccc(C)s3)nc3ccccc23)n1	0	0	47.1	0	0	0
Cn1c(=O)c2cc(S(=O)(=O)NC(Cc3ccccc3)C(=O)NCc3ccco3)ccc2n(C)c1=O (centres undefined)	0	0	0	0	-	-
CCNC(C(=O)c1c[nH]c2c(CC)cccc12)c1ccccc1 (centres undefined)	0	0	50.0	0	0	64.3
O=C(COc1ccc(Br)cc1)Nc1ccccc1C(=O)NC1CC1	-	-	0	-	-	-
COc1cc([N+](=O)[O-])ccc1NC(=O)CC1SC(=Nc2ccc(F)cc2)N(CCC2=CCCCC2)C1=O (centres undefined)	0	0	0	0	-	-
CN(C)CCCN(C(=O)c1ccc(S(=O)(=O)N2CCCCC2)cc1)c1nc2cc3c(cc2s1)OCO3	0	0	55	0	0	90
Cc1cc(C)c(S(=O)(=O)Nc2ccc(N(C)C)cc2)c(C)c1-n1cnnn1	0	0	0	0	-	-
O=C(O)c1cc(Cl)c(Cl)cc1C(=O)Nc1cccnc1	0	0	0	0	-	-
Cc1ccc(NC(=O)C[n+]2ccn(C3=C([O-])c4ccccc4C3=O)c2)cc1	0	0	74	0	0	65
COc1ccc(OC)c(NC(=O)CSc2nc3n[nH]c(C)c3c(=N)n2-c2cccc(Cl)c2C)c1	0	0	0	0	-	-
N#C/C(=C(/O)COc1ccccc1)c1nc2ccccc2s1	0	0	0	0	-	-
SMILES	MEKK3 PB1 HTS	MEKK2mut PB1 HTS	UBC13 polyUb	MEKK2wt PB1 HTS	Casp3 counter	UBC13 conf
CCOC(=O)C(=CNc1cc(OC)ccc1-n1cccc1)C(=O)OCC	0	0	0	0	-	-
COc1ccc(OCC(=O)NNC(=S)NC(=O)c2ccc([N+](=O)[O-])cc2)cc1	0	0	60.1	0	0	0
Cc1ccsc1/C=C/C1=Cc2c(sc(NC(=O)CSc3n[nH]c(N)n3)c2C#N)C(C)(C)C1	0	0	0	0	-	-
Cc1cc(C)c2sc(N(CCCN(C)C)C(=O)c3ccc(S(=O)(=O)N(C)C4CCCCC4)cc3)nc2c1	-	-	58	-	0	97
Clc1ccc(C(c2nnnn2CCc2ccccc2)N2CCSCC2)cc1 (centres undefined)	0	0	0	0	-	-
Cc1ccc(Nc2nnc(-c3ccccc3N)o2)cc1C	0	0	46	0	39	0
